The target in test [1] is Retinoic acid receptor RXR-alpha (Homo sapiens) (UniProt P19793). Description: qHTS assay to identify small molecule agonists of the RXR signaling pathway (AID 1159527; calls by dose curve; further: nearly all actives have a fitted effect of over 35% in size). In short, it runs like this:
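Cells plated at 2,000/well, rested 5 hr at 37 C, pin-dosed with DMSO compound solutions, incubated 16 hr, then loaded with B/G FRET substrate for 2 hr at RT before dual-emission fluorescence reading.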
For orientation: qHTS replaces the single test concentration by a dilution series.

The nature of test [2]: qHTS assay to identify small molecule antagonists of the retinoic acid receptor (RAR) signaling pathway (AID 1159552; further: nearly all actives have a fitted effect of over 50% in size). In short, it runs like this:
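Retinol at 1 uM final stimulated RARE-luciferase expression in C3RL4 cells exposed to test compounds for 6 hr at 37 C. Reduced luminescence, read 30 min after detection reagent, indicated pathway antagonism.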

Test [3] can be described thus: qHTS assay to identify small molecule antagonists of the retinoid acid receptor (RAR) signaling pathway - cell viability counter screen (AID 1159551). Further: nearly all actives have a fitted effect of over 35% in size. In short, it runs like this: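 ATP-based viability, C3RL4 cells, 6 h at 37 C with 1 uM final retinol co-added after compound; luminescence read 30 min post CellTiter-Glo, RT.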
The nature of test [4]: qHTS assay to identify small molecule agonists of the constitutive androstane receptor (CAR) signaling pathway - cell viability counter screen (AID 1224836). Further: series mostly up to about 92 µM; nearly all actives have a fitted effect of over 45% in size. The method, boiled down: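 Cells were seeded and incubated 4 hrs. Compounds were added across 15 concentrations together with PK11195 at 0.75 uM final. Plates were incubated 23 hrs at 37 C. CellTiter-Fluor was added and fluorescence measured.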

Test [5] is described as follows: qHTS assay to identify small molecule antagonists of the constitutive androstane receptor (CAR) signaling pathway - cell viability counter screen (AID 1224837). Further: nearly all actives have a fitted effect of over 45% in size. Further: potency means the concentration at half of the fitted maximal effect. The method, boiled down: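 Cells are seeded, rested 4 hr at 37 C/5% CO2, dosed with compound (15-point series) and 50 nM CITCO, incubated a further 23 hr, and then CellTiter-Fluor reagent is added before fluorescence is read. The line is HepG2 with stable hCAR and CYP2B6-2.2kb.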

Test [6] is described as follows: qHTS RealTime-Glo MT Cell Viability Assay in HepG2 cells - 24 hour (AID 1224867). Further: nearly all actives have a fitted effect of over 50% in size. In short, it runs like this:
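Compound treatment began 5 h after plating HepG2 cells (600/well) with NanoLuc luciferase and prosubstrate. Plates stayed at 37 C for 40 h; luminescence was captured at six time points, 0 h through 40 h.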

The nature of test [7]: A CellTox Green Cytotoxicity Assay to monitor cytotoxicity in HEK293 cells - 24 hour (AID 1224875). Further: nearly all actives have a fitted effect of over 45% in size. Further: potency means the concentration at half of the fitted maximal effect. In short, it runs like this:
(§1)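 Dead-cell fluorescence measured kinetically: asymmetric cyanine dye, HEK293, 600 cells/well, 5 h settle, 23 nL cpd/DMSO, 37 C, reads 0–40 h every 8 h.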

Test [8] in a line: A CellTox Green Cytotoxicity Assay to monitor cytotoxicity in HepG2 cells - 24 hour (AID 1224878). Further: nearly all actives have a fitted effect of over 45% in size. Further: potency means the concentration at half of the fitted maximal effect. The method, boiled down: (§2)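 First, HepG2 cells (600/well) mixed with reagent were plated; second, after 5 h at 37 C they received compounds via pintool; third, fluorescence was measured at 0 h through 40 h at 8 h intervals.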
Test [9] can be described thus: A CellTox Green Cytotoxicity Assay to monitor cytotoxicity in HepG2 cells - 40 hour (AID 1224879). Further: nearly all actives have a fitted effect of over 40% in size. Further: potency means the concentration at half of the fitted maximal effect. In short, it runs like this:
as §2

Test [10] in a line: A CellTox Green Cytotoxicity Assay to monitor cytotoxicity in HepG2 cells - 32 hour (AID 1224883). Further: nearly all actives have a fitted effect of over 50% in size. Further: potency means the concentration at half of the fitted maximal effect. The method, boiled down:
as §2

Test [11] is described as follows: A CellTox Green Cytotoxicity Assay to monitor cytotoxicity in HEK293 cells - 8 hour (AID 1224884). Further: nearly all actives have a fitted effect of over 35% in size. The method, boiled down: as §1
Test [12] in a line: qHTS assay to identify small molecule antagonists of the sonic hedgehog signaling (Shh) pathway - cell viability counter screen (AID 1259367). Further: nearly all actives have a fitted effect of over 55% in size. Further: potency means the concentration at half of the fitted maximal effect. The method, boiled down:
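Fluorescence read-out (CellTiter-Fluor, 1 hr at 37C) taken after 23 hr compound treatment of 3T3 Gli1-Luc cells stimulated with conditioned medium. Cells were seeded at 2,000 per well and pre-incubated 4 hr.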

The target of test [13] is Thyrotropin-releasing hormone receptor (Homo sapiens) (UniProt P34981). Description: qHTS assay to identify small molecule agonists of the thyrotropin-releasing hormone receptor (TRHR) signaling pathway (AID 1346891; calls by dose curve;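 further: HEK293 cells expressing TRHR with calcium dye readout; series mostly up to about 58 µM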). In short, it runs like this: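 Cells: TRHR-Hek293, seeded and incubated 18 h. Dye loading: 2 h at 37 °C. Compound added from DMSO stock by pin tool. Read-out: kinetic calcium fluorescence over 3 min.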
Thyrotropin-releasing hormone receptor (Homo sapiens), sequence (P34981 whole entry, looked up): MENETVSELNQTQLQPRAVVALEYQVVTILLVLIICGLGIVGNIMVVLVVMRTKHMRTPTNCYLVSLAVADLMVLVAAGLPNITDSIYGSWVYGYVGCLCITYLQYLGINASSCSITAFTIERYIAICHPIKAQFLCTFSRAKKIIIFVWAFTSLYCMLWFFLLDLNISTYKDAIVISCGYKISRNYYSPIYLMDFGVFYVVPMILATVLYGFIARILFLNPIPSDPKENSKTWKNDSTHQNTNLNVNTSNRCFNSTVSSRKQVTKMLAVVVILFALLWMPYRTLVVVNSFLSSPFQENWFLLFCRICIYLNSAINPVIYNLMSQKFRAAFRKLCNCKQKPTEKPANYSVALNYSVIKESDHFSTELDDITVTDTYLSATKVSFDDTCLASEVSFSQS

A short description of test [14]: Caspase-3/7 induction in HepG2 cells by small molecules, qHTS cell viability counter screen (AID 1346981). Further: nearly all actives have a fitted effect of over 30% in size. Further: potency means the concentration at half of the fitted maximal effect. The method, boiled down: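 In this quantitative HTS counter screen, compounds delivered in DMSO were left on unmodified HepG2 cells for 16 hr at 37 C. Viability was then determined fluorometrically with CellTiter-Fluor, in parallel with caspase-3/7 induction in the same wells.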

The target in test [15] is Cytochrome P450 2C9 (Homo sapiens) (UniProt P11712). Description: Cytochrome P450 Family 2 Subfamily C Member 9 (CYP2C9) small molecule antagonists: luciferase reporter qHTS assay (AID 1671198). Further: nearly all actives have a fitted effect of over 50% in size. Further: potency means the concentration at half of the fitted maximal effect. The method, boiled down:
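P450-Glo proluciferin substrate with CYP2C9 enzyme; 10 min RT preincubation, then NADPH regeneration 1 h at 37C; luciferin detection reagent 20 min RT, luminescence in relative luminescence units.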
Background: A reporter such as luciferase makes a cellular process visible.

A short description of test [16]: qHTS assay to identify small molecule antagonists of the estrogen related receptor (ERR) signaling pathway from Tox21 library - cell viability counter screen (AID 1224834). Further: nearly all actives have a fitted effect of over 30% in size. Further: potency means the concentration at half of the fitted maximal effect. The method, boiled down:
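Compounds in DMSO were pinned onto ERR cells that had been incubated for 6 h, and the plates were held at 37 C for 17.5 h. CellTiter-Fluor reagent was then added and fluorescence was measured after 30 min.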

Test [17] addresses Luciferin 4-monooxygenase (Photinus pyralis) (UniProt P08659). In words: qHTS assay to identify small molecule inhibitors of firefly luciferase (AID 1224835). Further: series mostly up to about 120 µM; nearly all actives have a fitted effect of over 25% in size. The method, boiled down: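 Biochemical qHTS: compounds run as interplate titrations against purified firefly enzyme, with D-luciferin and ATP each at its KM concentration. Light output recorded by CCD imaging.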
Test [18] can be described thus: qHTS RealTime-Glo MT Cell Viability Assay in HEK293 cells - 32 hour (AID 1224868). Further: nearly all actives have a fitted effect of over 50% in size. Further: potency means the concentration at half of the fitted maximal effect. In short, it runs like this:
(§3)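 Quantitative high-throughput screen of the Tox21 10K library in HEK293: cells and RealTime-Glo reagents plated together, compound added at 5 h, luminescence monitored through 40 h at 37 C.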

Test [19] in a line: qHTS RealTime-Glo MT Cell Viability Assay in HEK293 cells - 24 hour (AID 1224886). Further: nearly all actives have a fitted effect of over 50% in size. Further: potency means the concentration at half of the fitted maximal effect. In short, it runs like this: as §3
Test [20] has as its target Nuclear receptor subfamily 1 group I member 2 (Homo sapiens) (UniProt O75469). In words: Human pregnane X receptor (PXR) small molecule agonists, qHTS assay (AID 1346982). Further: nearly all actives have a fitted effect of over 35% in size. Further: potency means the concentration at half of the fitted maximal effect. The method, boiled down:
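Reporter HepG2 cells expressing PXR-Luc are cultured in charcoal-stripped FBS (5%), treated with compounds for 24 hr at 37 C, and assayed by ONE-Glo luminescence after 30 min at room temperature.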

SMILES strings stand for the structures. Values without a mark were called inactive. Records with an inconclusive call do not appear. Activity calls are given as the source filed them. Unless noted, the call rests on the fitted dose curve; in most records, active means well fitted curve in the direction sought with a large enough effect in the repeat runs; inconclusive means weak or mixed curves; inactive means no such curve, though single readings can be large; an effect the other way counts as inactive or inconclusive.

Nuclear receptor subfamily 1 group I member 2 (Homo sapiens), sequence (O75469 whole entry, looked up): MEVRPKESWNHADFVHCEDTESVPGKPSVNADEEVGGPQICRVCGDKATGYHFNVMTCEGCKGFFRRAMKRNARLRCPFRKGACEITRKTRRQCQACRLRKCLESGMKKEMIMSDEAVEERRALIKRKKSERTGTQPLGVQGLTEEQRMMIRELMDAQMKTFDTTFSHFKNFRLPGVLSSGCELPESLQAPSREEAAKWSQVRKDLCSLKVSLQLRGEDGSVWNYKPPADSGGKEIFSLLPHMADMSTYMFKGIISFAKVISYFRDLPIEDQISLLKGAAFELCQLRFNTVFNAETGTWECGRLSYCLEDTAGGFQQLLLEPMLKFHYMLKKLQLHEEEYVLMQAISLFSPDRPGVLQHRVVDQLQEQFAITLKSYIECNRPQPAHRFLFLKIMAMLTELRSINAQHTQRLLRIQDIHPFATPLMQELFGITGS
Cytochrome P450 2C9 (Homo sapiens), sequence (P11712 whole entry, looked up): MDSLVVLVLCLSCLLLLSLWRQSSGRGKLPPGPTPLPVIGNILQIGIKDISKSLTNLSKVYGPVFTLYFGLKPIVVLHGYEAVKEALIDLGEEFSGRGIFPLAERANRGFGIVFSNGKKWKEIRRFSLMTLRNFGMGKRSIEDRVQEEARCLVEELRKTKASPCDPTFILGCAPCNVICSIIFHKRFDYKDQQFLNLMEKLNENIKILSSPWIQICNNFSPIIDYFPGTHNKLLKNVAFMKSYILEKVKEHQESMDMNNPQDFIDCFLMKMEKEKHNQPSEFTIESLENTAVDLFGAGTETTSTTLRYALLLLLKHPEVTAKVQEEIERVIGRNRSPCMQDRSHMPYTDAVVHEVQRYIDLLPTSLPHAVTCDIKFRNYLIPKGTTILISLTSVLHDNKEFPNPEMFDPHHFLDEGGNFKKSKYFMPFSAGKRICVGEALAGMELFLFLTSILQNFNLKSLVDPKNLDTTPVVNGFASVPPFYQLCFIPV
Luciferin 4-monooxygenase (Photinus pyralis), sequence (P08659 whole entry, looked up): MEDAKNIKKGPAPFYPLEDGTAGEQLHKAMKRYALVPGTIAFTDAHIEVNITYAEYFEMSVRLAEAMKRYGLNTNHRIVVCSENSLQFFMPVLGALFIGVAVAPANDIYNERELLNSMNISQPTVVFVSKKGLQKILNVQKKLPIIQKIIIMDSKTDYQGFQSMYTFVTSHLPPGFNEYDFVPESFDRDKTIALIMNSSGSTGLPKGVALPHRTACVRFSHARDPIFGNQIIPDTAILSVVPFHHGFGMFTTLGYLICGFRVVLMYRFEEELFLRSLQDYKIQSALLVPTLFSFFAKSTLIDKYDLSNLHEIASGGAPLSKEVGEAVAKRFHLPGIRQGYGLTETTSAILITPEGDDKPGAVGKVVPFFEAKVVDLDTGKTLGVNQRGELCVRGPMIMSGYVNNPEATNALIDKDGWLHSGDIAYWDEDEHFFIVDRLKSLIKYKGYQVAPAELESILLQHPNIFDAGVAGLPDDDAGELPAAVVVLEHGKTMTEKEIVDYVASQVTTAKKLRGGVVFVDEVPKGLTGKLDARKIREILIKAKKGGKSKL
Retinoic acid receptor RXR-alpha (Homo sapiens), sequence (P19793 whole entry, looked up): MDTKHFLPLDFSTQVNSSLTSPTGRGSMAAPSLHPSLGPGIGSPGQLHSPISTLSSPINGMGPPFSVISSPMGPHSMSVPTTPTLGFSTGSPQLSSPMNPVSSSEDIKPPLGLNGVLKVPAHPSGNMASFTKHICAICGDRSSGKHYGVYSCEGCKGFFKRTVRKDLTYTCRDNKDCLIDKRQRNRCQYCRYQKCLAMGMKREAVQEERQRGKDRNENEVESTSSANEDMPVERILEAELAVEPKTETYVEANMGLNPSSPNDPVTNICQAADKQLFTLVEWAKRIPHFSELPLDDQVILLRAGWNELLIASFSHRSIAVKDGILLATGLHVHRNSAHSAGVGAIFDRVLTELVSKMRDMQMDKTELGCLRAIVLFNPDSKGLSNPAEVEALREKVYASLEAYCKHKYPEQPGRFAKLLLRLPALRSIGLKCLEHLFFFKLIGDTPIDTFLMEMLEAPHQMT

As to `CCCCC(CC)COC(=O)c1ccc(C(=O)OCC(CC)CCCC)cc1` (stereo unspecified), the Potency entry in test [1] and in test [2] was “inactive” each time.

`OC(Cc1ccccc1Cl)(Cn1[nH]cnc1=S)C1(Cl)CC1` (stereo unspecified): the Potency entry in [3], in [4], in test [5], in [6], in [7] and in test [8] was “inactive” throughout. Besides, the Potency result in [9], in [10], in test [11], in test [12] and in test [14] was “inactive” in each case. In addition, the result in test [13] was inactive. Besides, in [15], the Potency was 0.894 µM (active).

With `Cc1nnc2n1-c1sc(CCc3ccc(CC(C)C)cc3)cc1C(c1ccccc1Cl)=NC2C` (stereo unspecified), the Potency in test [16] was 26.6 µM (active); in test [18], 9.52 µM (active); in [19], 10.7 µM (active); in [20] it was 4.22 µM (active); in test [15] it was 27.5 µM (active). The Potency result in test [17], in test [7], in test [11] and in [12] was “inactive” in each case. Further, the outcome in [13] was inactive.

As to `C=CC(=O)OCCCC`, the Potency entry in [1] was “inactive”.

Take `CCN(CC)C(=O)Cl`: the Potency entry in test [1], in test [3], in test [16], in test [17], in test [4] and in test [5] was “inactive” throughout. Also, the Potency entry in [6], in [18], in [7], in test [8], in test [9] and in [10] was “inactive” in each case. The Potency entry in test [11], in test [19], in [12], in test [14], in [20] and in [15] was “inactive” each time. The call in test [13] was inactive.

Regarding `Nc1ccc([N+](=O)[O-])cc1`, the Potency in test [16] is 15.4 µM (active); in test [5], 30.6 µM (active); in test [18] it was 38.9 µM (active); in test [7], 49 µM (active); in test [8] it was 43.6 µM (active); in test [9], 43.6 µM (active). Besides, the Potency in test [10] was 43.6 µM (active); in test [19], 24.5 µM (active); in test [14], 40.9 µM (active); in test [20] it was 61.1 µM (active); in test [15], 25.2 µM (active). Moreover, the Potency entry in test [6] was “inactive”.

In the case of `O=[N+]([O-])c1cc(C(F)(F)F)ccc1Cl`, in [1], the Potency entry is “inactive”.

On to `O=[N+]([O-])c1c(Cl)c(Cl)cc(Cl)c1Cl`, for which the Potency result in test [3], in [2], in test [16], in test [17], in [4] and in [5] was “inactive” in each case. Besides, the Potency entry in [6], in test [18], in [19], in [12] and in [14] was “inactive” each time. Also, the values for the Potency in test [7], in [9] and in test [10] were 49 µM (active), 54.9 µM (active) and 54.9 µM (active), respectively.

As for `ClC(Cl)=C(c1ccc(Cl)cc1)c1ccccc1Cl`, the Potency entry in [3], in test [16], in [17], in test [4], in test [5] and in test [6] was “inactive” each time. Moreover, the Potency result in [12] and in test [14] was “inactive” each time. Also, the outcome in test [13] was inactive. The Potency in [20] was 30.6 µM (active); in test [15] it was 25.2 µM (active).

Turning to `Cc1cc(C(C)(C)c2ccc(O)c(C)c2)ccc1O`, the Potency result in test [3], in test [17] and in [6] was “inactive” throughout. The Potency in [16] was 51.9 µM (active); in test [18], 23.4 µM (active); in [19], 20.8 µM (active); in test [12], 46.2 µM (active); in test [14], 46.2 µM (active); in test [20], 58.2 µM (active). In addition, in test [15], the Potency is 5.37 µM (active). Moreover, in test [13], the molecule was called inactive.

With `COCCOC(=O)c1ccccc1C(=O)OCCOC`, the Potency entry in test [1] is “inactive”.

Take `Nc1ccc(Cl)cc1[N+](=O)[O-]`: the Potency entry in test [1] was “inactive”.
